# Sampled rows, rich in hits. Any-hit rate of the full collection: about 7.9%.
# MCF10A rerep: DNA re-replication induction in MCF 10a cells. MCF 10A DNA re-replication, Hoechst nuclear intensity, 48 h. Potency, µM (highest dose often 46.1 µM), for the others: top-dose activity, positive = re-replication, actives largely listed as activators. 350,000 compounds, 2.9% hits. AID 624296; note: % of control where 0% means no effect; nearly all actives have a fitted effect of over 50% in size
# SW480 rereplic: DNA re-replication induction in SW480 cells. SW480 DNA re-replication, Hoechst DNA content imaging, 48 h. Potency, µM (doses to about 46.1 µM), without a hit: at the top dose re-replication activation, most hits filed as activators. 340,000 compounds, 1.8% hits; note: % of control where 0% means no effect; nearly all actives have a fitted effect of over 55% in size
#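 SW480 cells exposed to compounds for 48 hr at 37 C, 5% CO2, then Hoechst-stained 40 min. Nuclear DNA content imaged by fluorescence scanning (405 nm excitation, 500-530 nm emission); re-replication scored as increased high-intensity nuclei.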
# HT1080NT lethal: kills 2HG-producing HT-1080-NT fibrosarcoma cells. Potency, µM (series often up to 46.1 µM), for the others: at the top dose activity, negative = less viability, hits mostly cytotoxic. HT-1080-NT fibrosarcoma viability, CellTiter-Glo ATP luminescence, 48 h. 360,000 compounds, 1.6% hits. AID 686970;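 note: NT is the 2HG producing partner of a matched IDH1 knockdown line; 0% = DMSO-treated cells and -100% = media-only wells without cells; nearly all actives have a fitted effect of over 55% in size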
#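 750 cells/well, RPMI + 5% FBS; 2 h settle, compound pin-transfer, 48 h at 37 degrees C. CellTiter-Glo 10 min RT, luminescence. Normalized to DMSO and media-only wells.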
# KB-3-1 cytotox: KB-3-1 parental cell cytotoxicity. KB-3-1 viability, CellTiter-Glo ATP luminescence, 72 h. Potency, µM (highest dose often 46.1 µM), most hits filed as cytotoxic. 400,000 compounds, 1.4% hits; note: % is set by controls: 0 for no effect and ±100 for the full control effect; nearly all actives have a fitted effect of over 60% in size
#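 Screening of KB-3-1 cells (DMEM, 10% FBS, phenol-red free) ran from lowest to highest compound concentration; after 72 h at 37 °C viability was read luminescently and curves fitted.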
# KB-V1 MDR tox: KB-V1 MDR subline cytotoxicity; KB-V1 MDR cells viability, CellTiter-Glo, 72 h; Potency, µM (titrated, usually from 46.1 µM), most hits filed as cytotoxic; 400,000 compounds, 3.4% hits; note: % is set by controls: 0 for no effect and ±100 for the full control effect; nearly all actives have a fitted effect of over 60% in size
#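 Following 72 h at 37 degrees C with compound, KB-V1 cell viability was read by CellTiter-Glo luminescence, medium being phenol-red-free DMEM plus 10% FBS; concentration-response parameters came from normalized, curve-fitted qHTS data.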
# HT1080 IDH1KD tx: HT-1080 IDH1 knockdown cell toxicity (counter line). HT-1080 IDH1 knockdown viability, ATP luminescence, 48 h. Potency, µM (highest dose often 46.1 µM), inactives show at the top dose activity, negative = toxicity, actives largely listed as cytotoxic. 360,000 compounds, 2% hits. AID 686971;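 note: 0% = DMSO wells and -100% = cell-free medium wells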
#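 Knockdown cells (IDH1KD HT-1080) received compounds 2 h after plating at 750 cells/well and were kept 48 h at 37 °C in 5% FBS RPMI. A CellTiter-Glo luminescence read gave % activity for curve fitting.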
# An asterisk follows results filed as active; i = inactive; ? = inconclusive; nt = no result given; [ ] = another dose, or the depositor's remark. Calls come from the whole dose curve; as a rule, active = well fitted curve in the direction sought with a large enough effect; inconclusive = small, poorly fitted or top-dose-only effect, or another doubt; inactive = no such curve, though single readings can be large; an effect the other way counts as inactive or inconclusive. Potency is the fitted concentration of half-maximal effect.
SMILES,MCF10A rerep,SW480 rereplic,HT1080NT lethal,KB-3-1 cytotox,KB-V1 MDR tox,HT1080 IDH1KD tx
NS(=O)(=O)c1ccc(N/N=C/c2cn(-c3ccccc3)nc2-c2ccccc2)c([N+](=O)[O-])c1,23%,-33%,-9%,?,?,-14%
O=S(=O)(Nc1ccc2c(c1)nc1n2CCN(Cc2ccccc2)C1)c1ccc(F)cc1,5%,4%,-1%,?,i,-1%
O=C(CCl)N1c2ccccc2Oc2ccc3ccccc3c21,18µM*,5.8µM*,?,i,?,16µM*
Cn1c(=O)c2c(nc(SCC(=O)c3cccs3)n2Cc2ccc(F)cc2)n(C)c1=O,7%,2%,5%,i,?,0%
O=C(Nc1ccccc1)c1ccc(-c2ccc([N+](=O)[O-])cc2)o1,23µM*,1%,-7%,?,i,1%
O=C(O)c1ccccc1NC(=O)C(c1ccccc1)c1ccccc1,2%,20%,0%,i,i,-9%
COCCNc1nc(Nc2ccc(C)cc2C)c2sccc2n1,nt,nt,?,5.2µM*,5.2µM*,?
CCOC(=O)c1cnc(-n2nc(C)cc2C)nc1NC,1%,?,7.1µM*,i,?,?
O=C(COc1ccccc1)NNc1c2ccccc2nc2ccccc12,22%,-1%,-30%,i,18µM*,?
Cc1cccc(-n2c(CNC(=O)c3cccc(F)c3)nnc2SCC(=O)Nc2ccccc2F)c1,nt,nt,nt,i,i,nt
Cc1cnc(C)c(N2CCC(C(=O)NCc3cccs3)CC2)n1,6%,1%,2%,i,i,3%
Cc1ccc(C)c(CN2CCC(CNC(=O)Nc3ccc(Br)cc3F)CC2)c1,?,?,16µM*,?,?,?
CCCCn1c(N)c(N(CCC(C)C)C(=O)c2ccc([N+](=O)[O-])s2)c(=O)[nH]c1=O,23µM*,?,-17%,i,i,-14%
CCOC(=O)N1CCN(C(=O)COc2ccc(S(=O)(=O)Nc3ccc(OCC)cc3)cc2)CC1,2%,5%,-5%,21µM*,i,?
COc1cc(C(=O)N2CCCN(c3nc4cc(C)ccc4cc3C#N)CC2)cc(OC)c1OC,?,-5%,-8%,i,18µM*,0%
CCOc1ccccc1OCCCC(=O)NNC(=O)c1nn(C)c(=O)c2ccccc12,2%,-7%,-8%,i,23µM*,9%
CSc1nc2c(cnn2-c2ccc(C)c(C)c2)c(=O)[nH]1,0%,-11%,1%,1.6µM*,?,9%
Fc1ccc(-c2cc(-c3ccccc3)nc(-n3cccn3)n2)cc1,18µM*,3%,-15%,i,i,-14%
CCCCNC(=S)NCC(c1ccccc1)c1c[nH]c2ccccc12 (centres undefined),?,?,?,i,?,?
Cc1ccc(-c2csc3ncnc(-n4nnc5ccccc54)c23)cc1,6%,-4%,-6%,?,?,-10%
COc1ccc(CCNC(=O)c2cnc3ccccc3n2)cc1,-3%,-6%,-7%,i,i,-10%
Cc1ccc(Cn2ncc(Cl)c(Cl)c2=O)cc1,?,?,?,i,i,?
COc1ccc2c(c1)C(=O)C(=O)N2CCS(=O)(=O)c1ccccc1,?,?,-7%,?,i,7%
CCOc1ccccc1N(CC(=O)Nc1ccccc1F)S(=O)(=O)c1ccccc1,0.58µM*,?,-13%,i,?,-11%
CCOC(=O)/C(=N\Nc1ccc(C(C)=O)cc1)c1csc(Nc2ccccc2)n1,23%,?,16µM*,?,?,16µM*
SMILES,MCF10A rerep,SW480 rereplic,HT1080NT lethal,KB-3-1 cytotox,KB-V1 MDR tox,HT1080 IDH1KD tx
Cc1cccc(NC(=O)C2CCN(c3nc4ccccc4[nH]3)CC2)c1C,nt,nt,nt,i,i,nt
Cc1[nH]c(-c2ccc(F)cc2)cc1C(=O)N1CCN(c2cccc(Cl)c2)CC1,9.2µM*,?,?,i,?,?
COc1ccccc1N1CCN(C(=O)c2cc3c(=O)oc4ccccc4c3s2)CC1,nt,nt,nt,i,i,nt
CCOC(=O)Cc1ccc(NC(=O)N2CCc3c(sc4c3CCCC4)C2c2ccc(F)cc2)cc1 (centres undefined),nt,nt,nt,i,i,nt
Cc1ccc(C[n+]2cc(-c3ccc(Cl)cc3)n3c2CCC3)cc1,11%,2%,-23%,6.5µM*,?,-19%
O=C(/C=C/c1ccccc1)NC(=O)c1ccccc1O,12%,3%,-7%,i,i,2%
Cc1nc2nc(NC(=O)c3cccc(Cl)c3)[nH]n2c(=O)c1Cc1ccccc1,nt,nt,nt,i,i,nt
COc1cc(C(=O)C(=O)N2CCN(c3ccccc3)CC2)cc(OC)c1OC,nt,nt,?,21µM*,?,7.3µM*
CC(C)(C)c1ccc(/C=C2/SC(N3CCCC3)=NC2=O)cc1,-1%,-50%,16µM*,i,?,18µM*
CS(=O)(=O)N(CC(=O)Nc1ccc(C(N)=O)cc1)C1CCCCC1,-2%,-4%,-5%,i,i,1%
CN(C)/C=N/C(=S)Nc1ccc(Cl)cc1,0%,-6%,1%,i,i,-2%
O=[N+]([O-])c1cc(S(=O)(=O)NCCN2CCOCC2)ccc1Sc1nnnn1-c1ccccc1,?,15µM*,?,13µM*,i,?
Cc1nc2c(c(=O)n1CCC1=CCCCC1)c1nc3ccccc3nc1n2/N=C/c1ccccc1,23µM*,0%,2%,i,9.2µM*,12%
CNc1snc(C)c1C(=O)OCC(=O)N(C)c1ccccc1,-6%,-8%,12%,i,i,1%
Cc1cccc(N(C(=O)c2nsc(Cl)c2Cl)C(C(=O)NC2CCCC2)c2ccc(O)cc2)c1C (centres undefined),17%,?,-2%,?,21µM*,-14%
COc1ccc(C2=NN(c3nc(-c4ccccc4)c(CC(=O)O)s3)C(c3ccco3)C2)cc1 (centres undefined),21µM*,?,-1%,i,i,3%
COC(=O)c1cc2sc(Cl)cc2n1Cc1nc(-c2ccccc2C)oc1C,nt,nt,nt,i,i,nt
CCOC(=O)C1(C)CCN1C(=O)c1ccc(N(C)C)cc1 (centres undefined),nt,nt,17%,i,i,20%
Cc1cc(-c2ccccc2)n(-c2ccc(C(=O)N3CCN(c4ncccn4)CC3)cc2)n1,28%,20%,-4%,?,2.9µM*,0%

# High-throughput results as filed in PubChem.
